WRN helicase inh: inhibitors of human WRN helicase. AID 651768. actives 0.46% (n = 360,000). WRN helicase unwinding, fluorescent forked duplex, kinetic. Q14191. Potency, µM (doses to about 114 µM), hits mostly inhibitors; also: nearly all actives have a fitted effect of over 55% in size
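Kinetic fluorescence helicase assay: unwinding of a quenched forked DNA duplex (100 nM final) with 2 mM ATP final raises red fluorescence (525/598 nm). Compounds sat 15 min at room temperature with 20 nM WRN beforehand.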
Pol beta inh: inhibitors of human DNA polymerase beta | P06746 | actives 1.3% (n = 340,000) | Pol beta primer extension/strand displacement, fluorescence kinetic | Potency, µM (doses to about 114 µM), usual class: inhibitors
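Kinetic readout of DNA synthesis with strand displacement by Pol beta. Compound and 10 nM enzyme sit 15 min at room temperature; 50 nM substrate starts the reaction, read immediately and at 10 min.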
Pol kappa inh-1: blocks human DNA polymerase kappa activity; Q9UBT6; purified Pol kappa, fluorescent DNA synthesis assay, 10 min; Potency, µM (series often up to 107 µM), hits mostly inhibitors; actives 0.53% (n = 400,000); AID 588579
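Enzyme at 10 nM met test compounds for 15 min at room temperature. Substrate addition (50 nM final) began the reaction, which was monitored by fluorescence at 0 and 10 min.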
Pol iota inh: inhibitors of human DNA polymerase iota; Q9UNA4; Pol iota fluorescent replication assay, 10 min; Potency, µM (highest dose often 115 µM), usual class: inhibitors; actives 1% (n = 390,000); AID 588590
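Fluorescent replication assay read twice, at 0 min and 10 min after adding 50 nM (final) substrate. Enzyme (10 nM) and compounds were first incubated 15 min at room temperature; enzyme-free buffer wells were negative controls.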
PI5P4Ka inh: blocks human PI5P4K alpha kinase activity; max response, %; AID 652105; actives 1.2% (n = 330,000); PI5P4Kalpha enzyme, ADP-Glo luminescence, 60 min; stronger effect = lower value; active = max response of -50% or lower; inconclusive = between -30% and -50%; inactive = -30% or higher; also: value at the top dose of about 77 µM
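qHTS, 1536-well: enzyme/substrate mix, compound by pin tool, 5 microM ATP final; RT 60 min; ADP-Glo reagents 1 (45 min) then 2 (30 min); luminescence.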
Pol eta inh-1: inhibitors of human DNA polymerase eta; recombinant Pol eta, fluorescent DNA replication assay; Potency, µM (series often up to 114 µM), most hits filed as inhibitors; actives 1.2% (n = 390,000); AID 588591
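Fluorescent replication assay: 50 nM final substrate added after a 15 min room-temperature compound preincubation with 10 nM enzyme. Signal taken at 0 min and again at 10 min.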
GALK confirm: confirmation of human galactokinase (GALK) inhibitors. actives 70% (n = 150). shares compounds with Pol eta inh-1. purified GALK, Kinase-Glo ATP depletion luminescence. Potency, µM (top dose mostly 115 µM), hits mostly inhibitors. AID 2015
GALK redox cs: redox cycling activity in phenol red-HRP assay | AID 2035 | actives 40% (n = 150) | Phenol red-HRP H2O2 redox cycling, absorbance 600 nm | Potency, µM (titrated, usually from 115 µM), most hits filed as inhibitors | shares compounds with Pol eta inh-1
HEK293 tox: HEK-293 cytotoxicity, GALK inhibitor secondary; actives 10% (n = 170); Potency, µM (series often up to 46.1 µM), actives largely listed as inhibitors; shares compounds with Pol eta inh-1; HEK-293 viability, ATP luminescence (CellTiter-Glo), 24/48 h
Pol kappa inh-2: confirmation of human DNA polymerase kappa inhibitors | shares compounds with Pol eta inh-1 | purified Pol-kappa, fluorescent strand-displacement substrate | Potency, µM, usual class: inhibitors | actives 76% (n = 920)
Pol eta inh-2: confirmation of human DNA polymerase eta inhibitors; shares compounds with Pol eta inh-1; Pol eta primer extension, TAMRA/BHQ fluorescence, 10 min; Potency, µM, usual class: inhibitors; actives 64% (n = 2,600); AID 720502
A number is an active result; 0 = inactive; ? = inconclusive; - = no result shown; [ ] = remark or other dose. The list is not random: actives were taken first. Their share in the collection is about 2.8%. Unless noted, calls follow the shape of the dose curve; as a rule, active = well fitted curve in the direction sought with a large enough effect; inconclusive = small, poorly fitted or top-dose-only effect, or another doubt; inactive = no such curve, though single readings can be large; an effect the other way counts as inactive or inconclusive.

SMILES	WRN helicase inh	Pol beta inh	Pol kappa inh-1	Pol iota inh	PI5P4Ka inh	Pol eta inh-1	Pol eta inh-2	others
O=C(O)/C(=C/c1ccco1)NC(=O)c1ccccc1	0	40µM	0	?	0	11µM	?	Pol kappa inh-2=47
CCN(CC)CCNC(=O)c1ccc(Cn2c(=O)c3cccn3c3cccnc32)cc1	-	0	0	?	-	-	-
CC[N+](CC)(CC)CCCCOc1ccc2c(c1)C(=O)c1cc(OCCCC[N+](CC)(CC)CC)ccc1-2	50.1µM	0	0	?	0	?	?
Cc1cc(C)cc(Nc2cc(C(=O)NC3CCCCC3)c3ccccc3n2)c1	-	0	0	0	-	0	-
COc1cc(Br)cc2cc(C(=O)N3CCN(C(=O)c4ccco4)CC3)c(=O)oc12	?	0	?	32µM	-	79µM	85
O=[N+]([O-])c1cc(Br)c(O)c(/C=N/Nc2nnnn2-c2cccc3ccccc23)c1	?	?	0	0	-	71µM	-	GALK confirm=30µM;GALK redox cs=0;HEK293 tox=0
c1ccc(NC2=NCCN2CCC2CCCC2)cc1	0	0	0	0	0	0	-
CCOc1ccc(-c2cc(C)n3nc(C(N)=O)cc3n2)cc1	?	?	0	28µM	?	22µM	?
O=C(N/N=C/c1cccnc1)c1ccccc1Cl	0	0	0	?	0	0	-
C[C@@H]1O[C@@H](O[C@H]2[C@H](O)[C@@H](O)[C@H](Oc3c(-c4ccc(O)c(O)c4)oc4cc(O)cc(O)c4c3=O)O[C@@H]2CO)[C@H](O)[C@H](O)[C@H]1O	0	-	?	?	0	?	-
Cc1ccc(-n2c(O)c(C=Nc3ccccc3-c3n[nH]c(=S)[nH]c3=O)c3ccccc3c2=O)cc1C	79µM	?	?	?	-81	32µM	?
Cc1cc(C(=O)COC(=O)c2cc(Cl)c(O)c(Cl)c2)c(C)n1C	50µM	-	79µM	20µM	-64	16µM	?
CC1CN(S(=O)(=O)c2cccc(C(=O)OCc3cc(=O)oc4cc(O)ccc34)c2)CC(C)O1 (stereo not drawn)	0	?	?	?	?	?	76
Cc1cc(NC2=CC(=O)C(=O)c3ccccc32)no1	0[11.6 µM]	-	0	?	0	22µM	?
O=C1Nc2ccccc2C1Cc1ccc(Br)cc1 (stereo not drawn)	-	0	0	0	-	0	-
COc1ccc(CC(=O)N/N=C/c2ccc(-c3cccc(C(=O)O)c3)o2)cc1OC	0	13µM	79µM	?	0	10µM	19	Pol kappa inh-2=12
CCN(CC)S(=O)(=O)c1ccc(NC(=O)Cc2cccs2)cc1	0[11.6 µM]	28.2µM	0	?	?	56.2µM	?
COc1cccc(/C=C(\C#N)c2nc3ccc(C)cc3[nH]2)c1	-	?	0	0	-	89.1µM	-	Pol kappa inh-2=?
CCOCCc1nn2c(=O)cc(COC(=O)C3CCCCC3)nc2s1	-	0	0	0	-	0	-
O=C(Nc1cccc(-c2nnc(-c3ccco3)o2)c1)c1ccccc1	0	0	0	0	0	0	-
CNc1c(C(=O)O)ccc2c1C(=O)c1ccccc1C2=O	0	0	0	0	?	?	-
CC(=O)NNC(=O)CSc1nnc(-c2ccccc2)c(-c2ccccc2)n1	0	0	?	?	0	14µM	7.6	Pol kappa inh-2=19
CC1C(=O)Nc2ccc(S(=O)(=O)NCc3ccc(N(C)C)cc3)cc2NC1=O (stereo not drawn)	-	0	0	0	-	?	?
CCOC(=O)c1c(Nc2ccc(C)cc2)nnc(-c2ccccc2)c1-c1ccccc1	-	0	0	0	-	0	-
CC(=O)CCS(=O)(=O)c1ccc(NC(C)=O)cc1	0	?	0	0	-	0	-
SMILES	WRN helicase inh	Pol beta inh	Pol kappa inh-1	Pol iota inh	PI5P4Ka inh	Pol eta inh-1	Pol eta inh-2	others
CC(=O)Nc1cccc(NC(=O)CSc2ccc(-c3cccnc3)nn2)c1	0	2.8µM	89µM	14µM	0	?	-	Pol kappa inh-2=17
Cc1ccc(C2C(/C=C3/SC(=S)NC3=O)=C(c3cccs3)Oc3ccccc32)cc1 (stereo not drawn)	79µM	32µM	?	?	-	71µM	?	Pol kappa inh-2=?
Cc1cccc(Nc2nnc(SCC(=O)c3c(N)n(C4CC4)c(=O)[nH]c3=O)s2)c1	0	-	0	0	0	0	-
O=C(c1ccc(Cl)cc1)C1C2C(=O)N(c3ccccc3)C(=O)C2C2CCCN21 (stereo not drawn)	0	0	0	0	0	0	-
CC(NC(=O)c1cccc(S(=O)(=O)N(C)C)c1)C1CC2CCC1C2 (stereo not drawn)	0	0	0	0	0	0	-
Cc1cc2nc(-c3ccc(SCC(=O)Nc4ccc5c(c4)OCCO5)nc3)[nH]c2cc1C	0	?	0	?	-	0	-
Cc1cc(C)nc(NN2C(=O)/C(=C/c3ccc(O)cc3)SC2=S)n1	?	?	0	31.6µM	-	?	75.7
COc1ccc(C2=Nn3c(nnc3-c3ccccc3Cl)SC2)cc1OC1CCOC1 (stereo not drawn)	-	-	0	0	-	0	-	Pol kappa inh-2=8.44
Cc1ccc(CNC(=O)c2nnn(Cc3ccc(F)cc3)c2N)cc1	-	?	0	0	-	?	-
O=c1cc(-c2ccccc2Cl)oc2ccc([N+](=O)[O-])c(O)c12	0	?	0	0	0	0	-
O=C(CN1C(=O)c2ccccc2S1(=O)=O)Nc1ncc(Cl)cc1Cl	?	-	?	?	?	22µM	30
O=C(O)c1cc(Cl)ccc1-c1ccc(/C=C/c2cc(C(F)(F)F)[nH]c(=O)n2)o1	?	0	?	?	-53	50µM	38
Cc1c(Cl)cnc(NC(=O)COC(=O)c2ccc([N+](=O)[O-])s2)c1Cl	?	28µM	0	25µM	-79	18µM	85
O=C(N/N=C/c1cc(Br)c(O)c(Br)c1)c1cc2c(ccc3ccccc32)o1	35µM	?	20µM	?	-103	18µM	85
Cc1ccc(O)c(CP(=O)(c2ccccc2)c2ccccc2)c1	0	0	0	0	0	0	-
COc1ccc(OCCCC(=O)OCC(=O)Nc2ncc(Cl)cc2Cl)cc1	?	-	0	?	0	40µM	85	Pol kappa inh-2=?
